# Experimental data from PMC7862700, “An all-to-all approach to the identification of sequence-specific readers for epigenetic DNA modifications on cytosine”.
# Experiments:
# Assay in all cases: DAPPL (digital affinity profiling via proximity ligation, sequencing); 10 mM Tris-HCl pH 7.5, 50 mM NaCl, 1 mM DTT, 4% glycerol, room temperature, 30 min; GST-TFs on glutathione beads, 16-mer random dsDNA library, 0.1% formaldehyde crosslink after washing; high values mean tight binding
# Settings in all cases: protein: recombinant; tags: N-terminal GST; dsDNA, one strand shown
# ETV2 = target: T1, ETV2 (Homo sapiens, UniProt O00321 1-342)
# T1 sequence: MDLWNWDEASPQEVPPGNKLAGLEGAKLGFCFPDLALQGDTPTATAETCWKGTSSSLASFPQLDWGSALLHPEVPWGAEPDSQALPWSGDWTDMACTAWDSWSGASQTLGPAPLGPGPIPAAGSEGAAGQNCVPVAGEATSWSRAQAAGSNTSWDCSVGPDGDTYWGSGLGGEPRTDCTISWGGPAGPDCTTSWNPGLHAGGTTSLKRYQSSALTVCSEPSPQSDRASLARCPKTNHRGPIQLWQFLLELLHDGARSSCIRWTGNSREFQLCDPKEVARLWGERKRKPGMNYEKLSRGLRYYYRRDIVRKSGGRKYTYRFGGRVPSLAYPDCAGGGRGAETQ
# Method in brief: (§1)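 A tag-only sample was pooled with DNA-barcoded human transcription factors that had been expressed in yeast as GST fusions and captured on glutathione beads. The pools were incubated for 30 min at room temperature with 200 nmole of a random double-stranded 16-mer DNA library in Tris/NaCl/DTT/glycerol buffer, then washed, crosslinked with 0.1% formaldehyde, proximity-ligated (BsaI/T4 ligase, 1 h, 37 °C), PCR-amplified and sequenced on an Illumina NextSeq500. Binding signal is each hexamer's read frequency for a factor divided by its frequency for the tag-only sample.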
# ELF3 = target: T2, ELF3 (Homo sapiens, UniProt P78545 1-371)
# T2 sequence: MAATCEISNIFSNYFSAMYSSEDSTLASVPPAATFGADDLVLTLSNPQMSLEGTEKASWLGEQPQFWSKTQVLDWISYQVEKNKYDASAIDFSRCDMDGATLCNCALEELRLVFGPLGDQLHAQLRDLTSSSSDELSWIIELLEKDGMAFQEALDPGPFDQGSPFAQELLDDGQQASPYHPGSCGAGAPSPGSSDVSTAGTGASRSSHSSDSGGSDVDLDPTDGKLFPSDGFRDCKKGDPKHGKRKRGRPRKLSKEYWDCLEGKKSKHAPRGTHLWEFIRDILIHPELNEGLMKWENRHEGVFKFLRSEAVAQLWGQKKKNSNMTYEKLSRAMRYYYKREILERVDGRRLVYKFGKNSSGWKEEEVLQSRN
# Method in brief: as §1
# ETV1 = ETV1 (Homo sapiens, UniProt P50549 1-477)
# Chain of ETV1 (P50549 whole entry): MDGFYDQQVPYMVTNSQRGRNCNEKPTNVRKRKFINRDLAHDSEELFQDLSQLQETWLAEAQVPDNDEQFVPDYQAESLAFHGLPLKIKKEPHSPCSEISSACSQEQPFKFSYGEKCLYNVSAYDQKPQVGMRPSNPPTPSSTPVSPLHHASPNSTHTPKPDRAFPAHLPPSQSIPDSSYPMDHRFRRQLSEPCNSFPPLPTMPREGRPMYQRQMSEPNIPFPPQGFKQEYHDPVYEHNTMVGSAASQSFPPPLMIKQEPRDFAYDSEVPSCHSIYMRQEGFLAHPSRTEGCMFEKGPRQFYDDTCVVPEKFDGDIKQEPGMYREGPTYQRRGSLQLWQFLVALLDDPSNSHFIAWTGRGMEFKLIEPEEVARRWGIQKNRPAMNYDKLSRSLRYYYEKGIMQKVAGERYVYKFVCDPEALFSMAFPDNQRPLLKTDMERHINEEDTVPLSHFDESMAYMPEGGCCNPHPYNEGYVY
# Method in brief: as §1
# ERF = target: T3, ERF (Homo sapiens, UniProt P50548 1-548)
# T3 sequence: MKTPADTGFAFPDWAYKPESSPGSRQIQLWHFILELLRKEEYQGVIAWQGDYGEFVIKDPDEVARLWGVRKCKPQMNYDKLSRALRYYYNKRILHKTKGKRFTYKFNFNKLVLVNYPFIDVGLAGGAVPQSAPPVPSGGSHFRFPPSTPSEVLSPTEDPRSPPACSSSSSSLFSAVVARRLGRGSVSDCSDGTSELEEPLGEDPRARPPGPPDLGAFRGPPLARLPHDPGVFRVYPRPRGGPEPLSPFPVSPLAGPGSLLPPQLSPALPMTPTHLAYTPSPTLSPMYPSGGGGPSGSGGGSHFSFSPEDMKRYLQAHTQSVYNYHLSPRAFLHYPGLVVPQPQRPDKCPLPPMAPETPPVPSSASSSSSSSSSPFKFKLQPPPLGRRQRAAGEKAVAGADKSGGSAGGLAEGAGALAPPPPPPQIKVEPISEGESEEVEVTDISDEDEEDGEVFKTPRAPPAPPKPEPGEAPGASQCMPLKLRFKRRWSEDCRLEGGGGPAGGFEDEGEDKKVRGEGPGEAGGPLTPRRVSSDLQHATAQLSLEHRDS
# Method in brief: as §1
# ETV3L = target: T4, ETV3L (Homo sapiens, UniProt Q6ZN32 1-361)
# T4 sequence: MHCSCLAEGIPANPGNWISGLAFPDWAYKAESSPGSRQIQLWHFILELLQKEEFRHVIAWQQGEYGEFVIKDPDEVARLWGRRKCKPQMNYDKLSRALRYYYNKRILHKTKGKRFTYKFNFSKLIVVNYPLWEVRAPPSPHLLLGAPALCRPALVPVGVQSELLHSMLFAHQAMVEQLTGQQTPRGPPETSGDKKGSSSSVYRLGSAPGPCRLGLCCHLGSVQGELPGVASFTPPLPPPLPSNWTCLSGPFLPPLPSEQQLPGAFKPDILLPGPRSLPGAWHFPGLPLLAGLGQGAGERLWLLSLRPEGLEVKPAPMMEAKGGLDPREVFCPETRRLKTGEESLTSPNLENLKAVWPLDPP
# Method in brief: as §1
# ETS2 = target: T5, ETS2 (Homo sapiens, UniProt P15036 1-469)
# T5 sequence: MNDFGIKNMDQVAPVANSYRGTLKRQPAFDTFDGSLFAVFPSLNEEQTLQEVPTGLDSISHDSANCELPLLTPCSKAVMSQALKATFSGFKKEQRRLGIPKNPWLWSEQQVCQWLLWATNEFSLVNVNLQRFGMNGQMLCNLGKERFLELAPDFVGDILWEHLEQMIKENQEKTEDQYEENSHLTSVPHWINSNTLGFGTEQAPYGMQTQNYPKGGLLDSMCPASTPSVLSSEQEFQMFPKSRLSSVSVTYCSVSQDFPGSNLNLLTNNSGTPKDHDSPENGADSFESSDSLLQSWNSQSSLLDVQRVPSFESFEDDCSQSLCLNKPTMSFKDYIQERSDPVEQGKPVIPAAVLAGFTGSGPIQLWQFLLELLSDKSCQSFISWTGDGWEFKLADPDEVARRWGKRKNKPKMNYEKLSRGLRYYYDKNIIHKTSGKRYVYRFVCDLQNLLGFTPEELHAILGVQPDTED
# Method in brief: as §1
# SPDEF = target: T6, SPDEF (Homo sapiens, UniProt O95238 1-335)
# T6 sequence: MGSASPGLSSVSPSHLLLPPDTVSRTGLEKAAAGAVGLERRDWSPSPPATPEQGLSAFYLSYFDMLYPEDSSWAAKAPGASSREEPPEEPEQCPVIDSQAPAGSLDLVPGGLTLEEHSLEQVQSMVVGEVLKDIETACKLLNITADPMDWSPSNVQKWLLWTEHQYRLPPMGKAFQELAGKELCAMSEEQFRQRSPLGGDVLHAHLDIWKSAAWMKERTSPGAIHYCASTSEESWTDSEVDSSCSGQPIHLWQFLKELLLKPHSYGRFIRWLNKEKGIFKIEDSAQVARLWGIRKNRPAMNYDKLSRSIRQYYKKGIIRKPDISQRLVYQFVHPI
# Method in brief: as §1
# ETV7 = target: T7, ETV7 (Homo sapiens, UniProt Q9Y603 1-341)
# T7 sequence: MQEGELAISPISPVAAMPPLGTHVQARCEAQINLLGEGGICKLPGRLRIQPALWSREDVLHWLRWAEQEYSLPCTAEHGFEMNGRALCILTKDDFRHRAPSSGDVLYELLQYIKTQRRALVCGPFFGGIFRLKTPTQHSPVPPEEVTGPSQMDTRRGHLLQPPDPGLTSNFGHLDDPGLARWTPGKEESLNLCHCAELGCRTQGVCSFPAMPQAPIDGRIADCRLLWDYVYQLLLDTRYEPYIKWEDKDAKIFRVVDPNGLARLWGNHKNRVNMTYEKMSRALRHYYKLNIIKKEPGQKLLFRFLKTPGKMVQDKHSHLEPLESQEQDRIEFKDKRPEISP
# Method in brief: as §1
# ETV3 = target: T8, ETV3 (Homo sapiens, UniProt P41162-2 1-143)
# T8 sequence: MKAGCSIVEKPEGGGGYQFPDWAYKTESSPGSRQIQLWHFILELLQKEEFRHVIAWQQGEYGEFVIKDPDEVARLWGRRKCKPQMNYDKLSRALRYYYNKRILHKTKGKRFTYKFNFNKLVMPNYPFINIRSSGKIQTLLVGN
# Method in brief: as §1
# ETV6 = ETV6 (Homo sapiens, UniProt P41212 1-452)
# Chain of ETV6 (P41212 whole entry): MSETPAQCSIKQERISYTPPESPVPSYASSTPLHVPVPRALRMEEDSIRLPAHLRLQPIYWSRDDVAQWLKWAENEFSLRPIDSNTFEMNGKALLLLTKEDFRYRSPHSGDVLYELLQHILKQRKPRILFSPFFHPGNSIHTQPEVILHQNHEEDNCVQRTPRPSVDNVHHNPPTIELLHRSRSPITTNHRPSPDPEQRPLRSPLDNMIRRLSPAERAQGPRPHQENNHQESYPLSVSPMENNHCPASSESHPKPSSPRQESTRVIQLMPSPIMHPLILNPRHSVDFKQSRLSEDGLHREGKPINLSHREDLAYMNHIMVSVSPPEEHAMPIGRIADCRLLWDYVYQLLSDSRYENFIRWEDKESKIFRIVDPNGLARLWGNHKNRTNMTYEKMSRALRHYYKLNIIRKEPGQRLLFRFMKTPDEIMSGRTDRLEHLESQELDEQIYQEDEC
# Method in brief: as §1
sequence,measurement,setting,value
CATGCA,binding signal,ETV2,"1.12 fold enrichment (6-mer frequency, TF over GST control)"
same,binding signal,ELF3,"1.16 fold enrichment (6-mer frequency, TF over GST control)"
same,binding signal,ETV1,"1.11 fold enrichment (6-mer frequency, TF over GST control)"
same,binding signal,ERF,"1.09 fold enrichment (6-mer frequency, TF over GST control)"
same,binding signal,ETV3L,"1.16 fold enrichment (6-mer frequency, TF over GST control)"
same,binding signal,ETS2,"1.06 fold enrichment (6-mer frequency, TF over GST control)"
same,binding signal,SPDEF,"1.13 fold enrichment (6-mer frequency, TF over GST control)"
same,binding signal,ETV7,"1.03 fold enrichment (6-mer frequency, TF over GST control)"
same,binding signal,ETV3,"1.05 fold enrichment (6-mer frequency, TF over GST control)"
same,binding signal,ETV6,"1.18 fold enrichment (6-mer frequency, TF over GST control)"
